Screening results (PubChem BioAssay)
Only a selection was taken, and hits are over-represented in it overall.
Pf Dd2 growth: qHTS Primary assay for Inhibitors of Plasmodium falciparum Dd2 growth in vitro. P. falciparum Dd2 growth, SYBR Green, 72 h. Potency, µM (doses to about 28.9 µM), for the others: at the top dose activity, negative = inhibition, most hits filed as inhibitors. hit rate 4.3% among 120,000. AID 1347417, 2020; active = well fitted inhibition curve with a large enough effect;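 note: plate controls were DMSO vehicle for no effect and reference drug for full effect; nearly all actives have a fitted effect of over 65% in size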
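Infected erythrocytes (Dd2, 0.3% parasitemia, 2.5% hematocrit final) are added to compound in RPMI-1640/Albumax II medium, grown 72 h at 37C in low oxygen, then lysed with saponin/Triton-X containing SYBR Green and read by fluorescence.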
An asterisk follows results filed as active; [ ] = another dose, or the depositor's remark. Potency is the fitted concentration of half-maximal effect.

What do the screens show for `CN(CCc1ccccn1)[C@H]1[C@@H]2OC[C@@H](O2)[C@@H](NCc2ccc(F)cc2)[C@@H]1O`?
Pf Dd2 growth: inactive

Results for O=C(CCCc1ccccc1)N1CCN(c2cc(-c3ccccc3)[nH]n2)CC1 ?
Pf Dd2 growth: inactive

What do the screens show for `CCCc1noc(-c2cccn3c(CNC(=O)c4ccccc4Cl)nnc23)n1`?
Pf Dd2 growth: inactive

Results for CCn1c(=O)n(CC)c2cc(N3CCCCC3)c(NC(=O)Nc3ccccc3C(F)(F)F)cc21 ?
Pf Dd2 growth: 10µM*

Results for COc1cccc(N2C(=O)NC(=NC3CCCCC3)C23CCCN(C(=O)c2ccc(C)cc2)C3)c1 (configuration not stated) ?
Pf Dd2 growth: 13%

How did O=C(NCc1ccc(Cl)nc1)c1cccn2nccc12 do in these assays?
Pf Dd2 growth: -6%[44.1 µM]

Results for COc1cc(CN2C[C@@H](CO)[C@H](NC(=O)c3ccccc3)C2)ccc1F ?
Pf Dd2 growth: 5.6µM*

What do the screens show for `CCC(=O)Nc1ccccc1-c1nc2ccccc2n(CC(=O)Nc2ccccc2OC)c1=O`?
Pf Dd2 growth: 3%

What do the screens show for `CCCc1noc(-c2cccn3c(CNC(=O)c4ccc(C)cc4)nnc23)n1`?
Pf Dd2 growth: 13µM*

How did O=C(Nc1ccc(Cl)cc1)c1ccc2c(c1)N(Cc1ccccc1)CCS2 do in these assays?
Pf Dd2 growth: 4.5µM*

Results for CCc1nc2c(c(-c3ccc(Cl)cc3)n1)CN(CC1CC1)CC2 ?
Pf Dd2 growth: 4.5µM*

What do the screens show for `Cc1nnn2c(C(=O)N3CCOCC3)cccc12`?
Pf Dd2 growth: -4%[44.1 µM]

How did Cc1ccccc1-c1nccn2c(C3CN(C(=O)c4cc5ccccc5[nH]4)C3)ncc12 do in these assays?
Pf Dd2 growth: 11µM*

What do the screens show for `Cc1nonc1CC(=O)N1CCCC(c2n[nH]c(=O)n2-c2ccccc2)C1` (configuration not stated)?
Pf Dd2 growth: 2%

How did COc1cc(C2c3c(-c4cc(C)ccc4O)n[nH]c3C(=O)N2CCCO)ccc1OCCC(C)C (configuration not stated) do in these assays?
Pf Dd2 growth: 3.2µM*

How did CC(=O)N1C[C@@H]2OCC(=O)N(c3ccccc3)[C@@H]2C1 do in these assays?
Pf Dd2 growth: 2%[44.1 µM]

What do the screens show for `COc1cc2c(C(=O)N3CCN(c4ccc(C)cc4)C(C)C3)cn(CC(C)C)c(=O)c2cc1OC` (configuration not stated)?
Pf Dd2 growth: 8.9µM*

How did O=C(N[C@H]1CCN2C(=O)c3cc(-c4ccc(F)cc4F)ccc3NC(=O)[C@H]12)c1cnccn1 do in these assays?
Pf Dd2 growth: -14%

How did Cc1ccc(-n2c(C3CCN(C(=O)c4cc(C)cc(C)c4)CC3)n[nH]c2=O)cc1 do in these assays?
Pf Dd2 growth: inactive

Results for Cn1cc(CN2CCNc3cc(-c4ccccc4)ncc3C2)cn1 ?
Pf Dd2 growth: inactive

How did CNC(=O)c1c(NC(=O)c2ccc(S(=O)(=O)N3CCC(C)CC3)cc2)sc2c1CCC2 do in these assays?
Pf Dd2 growth: 0%

How did Cc1nc(CCNC(=O)C2NCCc3[nH]cnc32)nc2c1CCCC2 (configuration not stated) do in these assays?
Pf Dd2 growth: -8%

Results for CC(C)CCNC(=O)C1CCN(C(=O)N2CC3CC(C2)[C@H]2CCCC(=O)N2C3)CC1 (some centres not stated) ?
Pf Dd2 growth: -2%

Results for O[C@H]1[C@H](NCc2ccncc2)[C@H]2CO[C@H](O2)[C@@H]1N1CCC(Cc2ccccc2)CC1 ?
Pf Dd2 growth: inactive

How did CN(C)[S+](=O)([O-])c1ccc2c(c1)OCCN(Cc1ccncc1F)C2 do in these assays?
Pf Dd2 growth: -5%[44.1 µM]

What do the screens show for `O=C1NCc2ccccc2CC12CCN(Cc1ccccc1Cl)CC2`?
Pf Dd2 growth: -13%

How did COCC1(CNC(=O)c2cccc(OC)c2)C[C@@H](O)[C@@H](O)C1 (some centres not stated) do in these assays?
Pf Dd2 growth: -5%[44.1 µM]

Results for CCNC(=O)C1CCN(C(=O)c2ccc3nc(-c4ccccc4)cn3c2)C1 (configuration not stated) ?
Pf Dd2 growth: 2%

How did CCc1nc2c(c(-c3ccc(Cl)cc3)n1)CN(Cc1cccc(F)c1)CC2 do in these assays?
Pf Dd2 growth: 10µM*

Results for Cc1ccc(-n2c(C3CCN(C(=O)CCC4CCCC4)CC3)n[nH]c2=O)cc1 ?
Pf Dd2 growth: -22%

How did CCOC(=O)c1ccc(N2C(=O)Cc3cc(OCC)c(OCC)cc3C2c2ccccc2)cc1 (configuration not stated) do in these assays?
Pf Dd2 growth: 40%

How did CCc1ccc(S(=O)(=O)c2nnn3c2nc(NCc2ccc(F)cc2)c2ccccc23)cc1 do in these assays?
Pf Dd2 growth: -24%

What do the screens show for `COc1ccc(C(=O)NC2CCN(C(=O)c3cc4c(=O)[nH]c(C)cn4n3)CC2)cc1`?
Pf Dd2 growth: inactive

Results for CCCOc1ccc(CNC(=O)CC2CCOCC2)cc1 ?
Pf Dd2 growth: 22%

Results for CCOC(=O)c1c(C)oc2nc(C)nc(NCc3ccccc3OCC)c12 ?
Pf Dd2 growth: 8.9µM*

How did CCOC(=O)c1ccccc1NC(=O)c1cc2ccc3cccnc3c2[nH]1 do in these assays?
Pf Dd2 growth: -14%

What do the screens show for `COc1cccc(OC)c1-c1nc(C)c(C)cc1C(N)=O`?
Pf Dd2 growth: -9%

Results for O=C(C1CCCN1c1nc2ncccc2o1)N1CCOCC1 (configuration not stated) ?
Pf Dd2 growth: 22%[44.1 µM]

How did COCCN1C(=O)c2ccccc2C(C(=O)Nc2nncs2)C12CCCC2 (configuration not stated) do in these assays?
Pf Dd2 growth: -10%

Results for Cc1ccc(NC(=O)Cn2c(CCC(=O)O)ccc2-c2cccs2)cc1Cl ?
Pf Dd2 growth: -3%

How did Cc1noc(C)c1Cc1ccc(C(=O)N(C)C2CCc3nnc(C)n3CC2)o1 (configuration not stated) do in these assays?
Pf Dd2 growth: -16%

How did COc1ccc(-c2nc(C)nc3c2CCN(Cc2ccc(F)cc2)CC3)cc1 do in these assays?
Pf Dd2 growth: inactive

Results for CN1Cc2ncnc(N3CCN(Cc4ccccc4)CC3)c2CN(C2CCC2)C1=O ?
Pf Dd2 growth: inactive

How did COc1ccccc1NC(=O)Cn1nc2c(cc1=O)CN(C(C)=O)CC2 do in these assays?
Pf Dd2 growth: inactive

How did Cc1ccc(-c2cc(C(=O)Oc3ccccc3)c3cccc(C)c3n2)cc1 do in these assays?
Pf Dd2 growth: -10%

Results for CCOc1ccccc1C(=O)Nc1ccc2nc3c(c(Nc4ccc(OC)c(OC)c4)c2c1)CCCC3 ?
Pf Dd2 growth: 1.1µM*

What do the screens show for `COc1ccc(CCNC(=O)CN2C(=O)NC(c3ccccc3Cl)C3=C2COC3=O)cc1OC` (configuration not stated)?
Pf Dd2 growth: inactive

How did CCOC(=O)c1cccc(NC(=O)c2cc3c(-c4cccc(OC)c4)nn(C)c3s2)c1 do in these assays?
Pf Dd2 growth: -7%

How did COc1ccc(C(=O)N2CCC(C(NC(=O)c3cccc(OC)c3)C(=O)N3CCCC3)CC2)cc1 (configuration not stated) do in these assays?
Pf Dd2 growth: inactive

Results for CC(=O)NCCC(=O)N1Cc2ccccc2CC2(CCN(CC3CCNC3)C2)C1 (configuration not stated) ?
Pf Dd2 growth: -12%
